# Laboratory results: PubChem BioAssay (EPA / NIEHS)
# Active and inactive are the calls of the source. The calls were made as follows: active = hit-call score of the fitted dose curve at least 0.9, where 1 is the maximum; inactive = score below 0.9.
# How the values were obtained:
# Settings in all cases: mRNA level, 48 h; actives raise or lower the signal
# [1] = read-out: ABC Transporter (ABCB1), ABCB1 (gene 5243); test: LTEA_HepaRG_ABCB1: Life Technologies and Expression Analysis (LTEA) Assay for ABC Transporter (ABCB1) using HepaRG (AID 2283460)
# Method in brief: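 Human liver HepaRG line treated 48 h with up to 100 uM compound (eight half-log points, 0.5% DMSO); ABCB1 mRNA change fitted bidirectionally against DMSO controls.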
# [2] = read-out: growth arrest and DNA damage 45 (GADD45B), GADD45B (gene 4616); test: LTEA_HepaRG_GADD45B: Life Technologies and Expression Analysis (LTEA) Assay for growth arrest and DNA damage 45 (GADD45B) using HepaRG (AID 2283461)
# Method in brief: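 HepaRG, ~100,000 cells/well, 48 h plating; serum-free induction medium; cpd 100 uM top, half-log x8, 0.5% DMSO, duplicate, 48 h; lysis in RLT, RNA isolation, qRT-PCR; norm ACTB/GAPDH/POLR2A; bidirectional fit vs DMSO.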
# [3] = read-out: ABC Transporter (ABCC3), ABCC3 (gene 8714); test: LTEA_HepaRG_ABCC3: Life Technologies and Expression Analysis (LTEA) Assay for ABC Transporter (ABCC3) using HepaRG (AID 2283462)
# Method in brief: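 Human HepaRG, 48 h dosing, 8-pt half-log series from 100 uM, 0.5% DMSO vehicle, duplicates. ABCC3 mRNA by TaqMan qRT-PCR, housekeeping-normalized; bidirectional curve fit vs DMSO.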
# [4] = read-out: ABC Transporter (ABCB11), ABCB11 (gene 8647); test: LTEA_HepaRG_ABCB11: Life Technologies and Expression Analysis (LTEA) Assay for ABC Transporter (ABCB11) using HepaRG (AID 2283463)
# Method in brief: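 Using HepaRG cultures held in 0.5% DMSO, chemicals were tested at half-log dilutions from 100 uM for 48 h. Induction or suppression of ABCB11 mRNA, normalized to ACTB, GAPDH and POLR2A, was fitted bidirectionally against vehicle.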
# [5] = read-out: ABC Transporter (ABCC2), ABCC2 (gene 1244); test: LTEA_HepaRG_ABCC2: Life Technologies and Expression Analysis (LTEA) Assay for ABC Transporter (ABCC2) using HepaRG (AID 2283464)
# Method in brief: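 HepaRG, 48 h post-plating; serum-free induction medium; cpd 8-pt, 100 uM top, half-log, 0.5% DMSO, duplicate, 48 h. Readout: ABCC2 mRNA by qRT-PCR, norm. ACTB/GAPDH/POLR2A. Bidirectional fit vs DMSO baseline.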
# [6] = read-out: Broad substrate specificity ATP-binding cassette transporter ABCG2 (Homo sapiens) (UniProt Q9UNQ0); test: LTEA_HepaRG_ABCG2: Life Technologies and Expression Analysis (LTEA) Assay for ABC Transporter (ABCG2) using HepaRG (AID 2283465)
# Method in brief: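 Gene expression of ABCG2 in HepaRG liver cells is quantified by qRT-PCR following 48 h exposure across an eight-point series topping at 100 uM. Values come from bidirectional fitting relative to DMSO vehicle.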
# [7] = read-out: ATP-citrate lyase (ACLY), ACLY (gene 47); test: LTEA_HepaRG_ACLY: Life Technologies and Expression Analysis (LTEA) Assay for ATP-citrate lyase (ACLY) using HepaRG (AID 2283466)
# Method in brief: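 ACLY expression changes in human HepaRG liver cells are quantified by qRT-PCR after 48 h exposure to test chemicals (maximum 100 uM, half-log steps). Values are fitted in both directions relative to 0.5% DMSO vehicle.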
# [8] = read-out: Peroxisomal acyl-coenzyme A oxidase 1 (ACOX1) gene, ACOX1 (gene 51); test: LTEA_HepaRG_ACOX1: Life Technologies and Expression Analysis (LTEA) Assay for Peroxisomal acyl-coenzyme A oxidase 1 (ACOX1) gene using HepaRG (AID 2283467)
# Method in brief: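 Human HepaRG hepatic cultures, 48 h treatment with test chemicals up to 100 uM. ACOX1 expression read by qRT-PCR relative to 0.5% DMSO vehicle.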
# [9] = read-out: Alkaline Phosphatase, Placental (ALPP) gene, ALPP (gene 250); test: LTEA_HepaRG_ALPP: Life Technologies and Expression Analysis (LTEA) Assay for Alkaline Phosphatase, Placental (ALPP) gene using HepaRG (AID 2283468);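 as to AC50: differentiated human HepaRG liver cells in serum-free induction medium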
# Method in brief: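 HepaRG, 48 h plating then 48 h dosing, serum-free induction medium, 0.5% DMSO. 8 conc, half-log, max 100 uM, duplicates. Endpoint: ALPP transcript by qRT-PCR, housekeeping-normalized; gain or loss fitted vs DMSO.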
# [10] = read-out: Bcl-2 (BAD) gene, BAD (gene 572); test: LTEA_HepaRG_BAD: Life Technologies and Expression Analysis (LTEA) Assay for Bcl-2 (BAD) gene using HepaRG (AID 2283469)
# Method in brief: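 Activity values reflect up- or down-regulation of BAD mRNA in human HepaRG hepatic cells treated 48 h in serum-free medium, with eight-point half-log dosing capped at 100 uM and 0.5% DMSO vehicle.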
# [11] = read-out: Bcl-2 (BAX) gene, BAX (gene 581); test: LTEA_HepaRG_BAX: Life Technologies and Expression Analysis (LTEA) Assay for Bcl-2 (BAX) gene using HepaRG (AID 2283470)
# Method in brief: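 Human HepaRG cells treated in duplicate for 48 h across eight concentrations (max 100 uM, 0.5% DMSO); BAX expression measured by qRT-PCR.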
# [12] = read-out: adenosine kinase (ADK) gene, ADK (gene 132); test: LTEA_HepaRG_ADK: Life Technologies and Expression Analysis (LTEA) Assay for adenosine kinase (ADK) gene using HepaRG (AID 2283471)
# Method in brief: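 Read-out is ADK transcript level measured by qRT-PCR and normalised to three housekeeping genes. Cells are human HepaRG, dosed for 48 h at up to 100 uM in 0.5% DMSO. Gain or loss of signal is fitted against DMSO controls.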
# [13] = read-out: Alpha-fetoprotein (AFP) gene, AFP (gene 174); test: LTEA_HepaRG_AFP: Life Technologies and Expression Analysis (LTEA) Assay for Alpha-fetoprotein (AFP) gene using HepaRG (AID 2283472)
# Method in brief: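 Measures AFP mRNA change in HepaRG after 48 h chemical exposure (8 half-log concentrations, highest 100 uM, 0.5% DMSO). Fold change relative to DMSO, fitted in both directions.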
# BCL2L11 (gene 10018) = test: LTEA_HepaRG_BCL2L11: Life Technologies and Expression Analysis (LTEA) Assay for Bcl-2 (BCL2L11) gene using HepaRG (AID 2283473)
# Method in brief: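 Read-out is BCL2L11 transcript level by qRT-PCR, normalized to three housekeeping genes and fitted bidirectionally against 0.5% DMSO vehicle. HepaRG cells received chemicals for 48 h in serum-free induction medium, 100 uM down in half-log dilutions.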
# [14] = read-out: Apolipoprotein A-V (APOA5) gene, APOA5 (gene 116519); test: LTEA_HepaRG_APOA5: Life Technologies and Expression Analysis (LTEA) Assay for Apolipoprotein A-V (APOA5) gene using HepaRG (AID 2283474)
# Method in brief: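 Readout is APOA5 transcript level by qRT-PCR on Fluidigm dynamic arrays, normalized to three housekeeping genes. HepaRG cultures received chemicals for 48 h at up to 100 uM (half-log steps, 0.5% DMSO), with gain or loss scored relative to DMSO.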
# [15] = read-out: Apoptosis regulator Bcl-2 (Homo sapiens) (UniProt P10415); test: LTEA_HepaRG_BCL2: Life Technologies and Expression Analysis (LTEA) Assay for Bcl-2 gene using HepaRG (AID 2283475);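 also: BCL2 transcript by TaqMan qRT-PCR normalised to ACTB GAPDH and POLR2A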
# Method in brief: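 Each chemical was tested in duplicate on HepaRG cultures held in serum-free induction medium for 48 h, highest concentration 100 uM with half-log dilutions. Transcript levels came from multiplexed qRT-PCR, normalised to housekeeping genes; activity was scored in either direction relative to DMSO.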
# [16] = read-out: Bcl-2 (BID) gene, BID (gene 637); test: LTEA_HepaRG_BID: Life Technologies and Expression Analysis (LTEA) Assay for Bcl-2 (BID) gene using HepaRG (AID 2283476)
# Method in brief: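 Assay used HepaRG hepatic cells treated 48 h in serum-free medium with half-log dilutions from 100 uM. Endpoint: BID mRNA, qRT-PCR, normalized to ACTB/GAPDH/POLR2A.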
# Caspase-3 (Homo sapiens) = Caspase-3 (Homo sapiens) (UniProt P42574); test: LTEA_HepaRG_CASP3: Life Technologies and Expression Analysis (LTEA) Assay for cysteine-aspartic acid protease (CASP3) using HepaRG (AID 2283477)
# Caspase-3 (Homo sapiens), sequence (P42574 whole entry, looked up): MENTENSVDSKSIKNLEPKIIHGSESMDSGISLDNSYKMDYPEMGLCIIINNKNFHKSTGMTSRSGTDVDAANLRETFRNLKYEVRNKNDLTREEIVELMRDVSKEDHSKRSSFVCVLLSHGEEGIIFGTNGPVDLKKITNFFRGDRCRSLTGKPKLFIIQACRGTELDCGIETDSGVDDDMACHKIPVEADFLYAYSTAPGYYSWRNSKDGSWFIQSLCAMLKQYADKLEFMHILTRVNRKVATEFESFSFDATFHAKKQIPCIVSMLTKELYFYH
# Method in brief: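 Read-out is CASP3 mRNA level by TaqMan qRT-PCR in human HepaRG cells after 48 h chemical exposure. Eight half-log concentrations topping at 100 uM were tested in 0.5% DMSO; gain or loss was fitted relative to DMSO.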
# [17] = read-out: Cytochrome P450 (CYP24A1), CYP24A1 (gene 1591); test: LTEA_HepaRG_CYP24A1: Life Technologies and Expression Analysis (LTEA) Assay for Cytochrome P450 (CYP24A1) using HepaRG (AID 2283478)
# Method in brief: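 HepaRG, 48 h chemical exposure, 8-pt half-log CRC from 100 uM, 0.5% DMSO vehicle, duplicates. Endpoint: CYP24A1 mRNA by Fluidigm TaqMan qRT-PCR, normalized ACTB/GAPDH/POLR2A; gain/loss fit vs DMSO.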
# [18] = read-out: Cytochrome P450 (CYP1A2), CYP1A2 (gene 1544); test: LTEA_HepaRG_CYP1A2: Life Technologies and Expression Analysis (LTEA) Assay for Cytochrome P450 (CYP1A2) using HepaRG (AID 2283479)
# Method in brief: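 CYP1A2 transcript induction or loss, quantified by Fluidigm qRT-PCR against three housekeeping genes, was fitted bidirectionally against 0.5% DMSO controls. Human HepaRG cells received eight half-log concentrations from 100 uM over 48 h.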
# Broad substrate specificity ATP-binding cassette transporter ABCG2 (Homo sapiens), sequence (Q9UNQ0 whole entry, looked up): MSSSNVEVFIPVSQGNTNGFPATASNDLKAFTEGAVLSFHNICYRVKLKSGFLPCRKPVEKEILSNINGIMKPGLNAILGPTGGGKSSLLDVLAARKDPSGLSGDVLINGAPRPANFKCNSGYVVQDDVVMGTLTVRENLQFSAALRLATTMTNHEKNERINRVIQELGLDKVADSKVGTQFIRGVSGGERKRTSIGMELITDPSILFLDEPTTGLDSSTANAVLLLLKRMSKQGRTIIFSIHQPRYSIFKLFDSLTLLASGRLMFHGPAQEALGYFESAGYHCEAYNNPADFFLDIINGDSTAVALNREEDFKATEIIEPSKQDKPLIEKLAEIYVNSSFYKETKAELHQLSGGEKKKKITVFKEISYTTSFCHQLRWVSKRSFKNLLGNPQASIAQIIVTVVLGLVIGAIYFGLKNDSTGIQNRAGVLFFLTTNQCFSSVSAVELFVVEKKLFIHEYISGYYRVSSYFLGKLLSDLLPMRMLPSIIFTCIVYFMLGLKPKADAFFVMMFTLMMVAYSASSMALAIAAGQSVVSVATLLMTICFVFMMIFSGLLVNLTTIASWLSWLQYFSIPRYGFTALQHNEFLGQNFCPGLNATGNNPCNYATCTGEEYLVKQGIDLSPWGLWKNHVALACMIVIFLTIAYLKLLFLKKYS
# Apoptosis regulator Bcl-2 (Homo sapiens), sequence (P10415 whole entry, looked up): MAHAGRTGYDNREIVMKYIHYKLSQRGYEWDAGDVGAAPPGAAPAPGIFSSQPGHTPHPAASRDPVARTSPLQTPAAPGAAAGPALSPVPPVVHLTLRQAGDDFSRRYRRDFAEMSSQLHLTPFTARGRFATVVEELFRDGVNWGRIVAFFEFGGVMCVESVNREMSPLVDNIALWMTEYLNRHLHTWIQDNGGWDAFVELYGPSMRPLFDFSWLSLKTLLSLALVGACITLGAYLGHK
structure (smiles),measurement,setting,value
Cc1c(COC(=O)[C@@H]2[C@H](/C=C(\Cl)C(F)(F)F)C2(C)C)cccc1-c1ccccc1,AC50,[1],28.3 µM (active)
same,outcome,[2],inactive
same,outcome,[3],inactive
same,outcome,[4],inactive
same,outcome,[5],inactive
same,AC50,[6],50 µM (active)
same,outcome,[7],inactive
same,outcome,[8],inactive
same,outcome,[9],inactive
same,outcome,[10],inactive
same,outcome,[11],inactive
same,outcome,[12],inactive
same,AC50,[13],50 µM (active)
same,outcome,BCL2L11 (gene 10018),inactive
same,outcome,[14],inactive
same,outcome,[15],inactive
same,outcome,[16],inactive
same,outcome,Caspase-3 (Homo sapiens),inactive
same,outcome,[17],inactive
same,AC50,[18],76.3 µM (active)
O=C(O)c1c(Cl)ccc2cc(Cl)cnc12,outcome,[1],inactive
same,outcome,[2],inactive
same,outcome,[3],inactive
same,outcome,[4],inactive
same,outcome,[5],inactive
same,outcome,[6],inactive
same,outcome,[7],inactive
same,outcome,[8],inactive
same,outcome,[9],inactive
same,outcome,[10],inactive
same,outcome,[11],inactive
same,outcome,[12],inactive
same,outcome,[13],inactive
same,outcome,BCL2L11 (gene 10018),inactive
same,outcome,[14],inactive
same,outcome,[15],inactive
same,outcome,[16],inactive
same,outcome,Caspase-3 (Homo sapiens),inactive
same,outcome,[17],inactive
same,outcome,[18],inactive
N#Cc1c(Cl)cccc1Cl,outcome,[1],inactive
same,outcome,[2],inactive
same,outcome,[3],inactive
same,outcome,[4],inactive
same,outcome,[5],inactive
same,outcome,[6],inactive
same,outcome,[7],inactive
same,outcome,[8],inactive
same,outcome,[9],inactive
same,outcome,[10],inactive
same,outcome,[11],inactive
same,outcome,[12],inactive
same,outcome,[13],inactive
same,outcome,BCL2L11 (gene 10018),inactive
same,outcome,[14],inactive
same,outcome,[15],inactive
same,outcome,[16],inactive
same,outcome,Caspase-3 (Homo sapiens),inactive
same,outcome,[17],inactive
same,outcome,[18],inactive
Cn1c(-c2ccccc2)cc(-c2ccccc2)[n+]1C,AC50,[3],2.67 µM (active)
same,AC50,[4],24.4 µM (active)
same,AC50,[5],62.6 µM (active)
same,outcome,[6],inactive
same,outcome,[7],inactive
same,AC50,[8],21.2 µM (active)
same,AC50,[9],50 µM (active)
same,outcome,[10],inactive
same,outcome,[11],inactive
same,AC50,[12],82.1 µM (active)
same,AC50,[13],39.5 µM (active)
same,outcome,BCL2L11 (gene 10018),inactive
same,AC50,[14],63.8 µM (active)
same,AC50,[15],13.3 µM (active)
same,AC50,[16],80 µM (active)
same,AC50,Caspase-3 (Homo sapiens),50 µM (active)
same,outcome,[17],inactive
same,AC50,[18],13.2 µM (active)
COc1cc(OC)nc(NC(=O)NS(=O)(=O)c2ncccc2OCC(F)(F)F)n1,AC50,[1],31.3 µM (active)
same,outcome,[2],inactive
same,outcome,[3],inactive
same,outcome,[4],inactive
same,outcome,[5],inactive
same,outcome,[6],inactive
same,outcome,[7],inactive
same,outcome,[8],inactive
same,outcome,[9],inactive
same,outcome,[10],inactive
same,outcome,[11],inactive
same,outcome,[12],inactive
same,outcome,[13],inactive
same,outcome,BCL2L11 (gene 10018),inactive
same,outcome,[14],inactive
same,outcome,[15],inactive
same,outcome,[16],inactive
same,outcome,Caspase-3 (Homo sapiens),inactive
same,outcome,[17],inactive
same,outcome,[18],inactive
CC1(C)CCC(=Cc2ccc(Cl)cc2)C1(O)Cn1cncn1 (stereo not drawn),AC50,[1],4.18 µM (active)
same,outcome,[2],inactive
same,outcome,[3],inactive
same,outcome,[4],inactive
same,outcome,[5],inactive
same,outcome,[6],inactive
same,AC50,[7],34 µM (active)
same,outcome,[8],inactive
same,outcome,[9],inactive
same,outcome,[10],inactive
same,outcome,[11],inactive
same,outcome,[12],inactive
same,outcome,[13],inactive
same,outcome,BCL2L11 (gene 10018),inactive
same,AC50,[14],49.8 µM (active)
same,outcome,[15],inactive
same,outcome,[16],inactive
same,outcome,Caspase-3 (Homo sapiens),inactive
same,outcome,[17],inactive
same,AC50,[18],23.3 µM (active)
